# Laboratory results taken from PubChem BioAssay AID720648 (The Scripps Research Institute Molecular Screening Center, 2013).
# Screen size: about 370,000 compounds; about 3,100 (0.84%) were called active. The sample holds actives, similar compounds and a random draw of the others, so the mix is not that of the screen. Unmarked numbers belong to inactive results.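 Rule for the calls: active = inhibition above the mean of compounds lying between control limits plus 3 SD, set per campaign (cut at about 8.5% in these data); inactive = the rest.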
# Target: Disintegrin and metalloproteinase domain-containing protein 17 (Homo sapiens) (UniProt P78536)
# Test: ADAM17 inhibitors, primary screen, biochemical, QFRET (AID 720648);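 note: 0% = DMSO-only wells as the low control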
# Conditions: recombinant ADAM17, EDANS/DABCYL FRET peptide cleavage; at 6.95 µM; hits give high values
# Disintegrin and metalloproteinase domain-containing protein 17 (Homo sapiens), sequence (P78536 215-824 limits assumed): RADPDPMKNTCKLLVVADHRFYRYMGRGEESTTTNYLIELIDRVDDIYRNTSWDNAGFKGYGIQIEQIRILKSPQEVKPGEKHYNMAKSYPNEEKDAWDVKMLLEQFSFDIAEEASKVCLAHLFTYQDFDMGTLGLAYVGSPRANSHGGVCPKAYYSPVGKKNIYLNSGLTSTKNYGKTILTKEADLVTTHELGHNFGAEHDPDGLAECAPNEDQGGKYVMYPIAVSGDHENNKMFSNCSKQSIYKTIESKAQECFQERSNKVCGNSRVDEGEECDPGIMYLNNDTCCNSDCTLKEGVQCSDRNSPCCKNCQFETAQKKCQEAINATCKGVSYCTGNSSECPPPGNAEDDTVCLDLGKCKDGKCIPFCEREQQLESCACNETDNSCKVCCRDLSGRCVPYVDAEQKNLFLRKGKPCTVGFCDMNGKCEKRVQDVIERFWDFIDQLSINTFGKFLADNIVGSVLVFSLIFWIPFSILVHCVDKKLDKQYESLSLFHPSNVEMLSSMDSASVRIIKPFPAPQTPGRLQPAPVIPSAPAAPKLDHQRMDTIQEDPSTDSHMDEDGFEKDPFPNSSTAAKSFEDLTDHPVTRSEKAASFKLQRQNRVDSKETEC
row,SMILES,inhibition
1,COC(=O)C1=C(c2ccc(-c3ccccc3)c(F)c2)C[C@@H]2CC[C@H]1N2C(=O)NCc1ccc(F)cc1,16.6% (active)
2,CCOP(=O)(OCC)C(NC(=O)NC)C(N)=O (stereo not given),-4.24%
3,Cc1nc2ccccc2c(=O)n1-c1ccc(Cl)cc1Cl,0.07%
4,Cn1cc(C(=O)OCC(=O)N2CCCC2)c2ccccc21,1.16%
5,CN(C)C(=O)Oc1ccc2c(c1)O/C(=C\c1ccccc1)C2=O,-16.6%
6,O=C1C2(Cl)C3(Cl)C4(Cl)C(Cl)(Cl)C5(Cl)C3(Cl)C1(Cl)C5(Cl)C24Cl (stereo not given),11.4% (active)
7,COC(=O)C1=C(c2ccc(F)cc2OCc2ccccc2)C[C@@H]2CC[C@H]1N2C(=O)NCc1ccc(Cl)cc1,3.55%
8,CCN1CCN(c2ccc([N+](=O)[O-])cc2C#N)CC1,-2.11%
9,CO[C@H]([C@H](C)/C=C/N(C)C=O)[C@@H](C)C(=O)CC[C@H](C)[C@H](O)[C@H](C)[C@H]1OC(=O)/C=C/C(C)=C/[C@H](O)[C@H](OC)C[C@@H]2C=CC[C@@H](C[C@H](OC)[C@@]3(CO3)[C@@H](OC)C[C@@H](OC)[C@@H]1C)O2,-1.19%
10,CNC(=O)Nc1ccc(C(O)(C(=O)OC)C(F)(F)F)cc1 (stereo not given),-0.16%
11,CCOC(=O)CC(SP1(=S)OCC2(CCCCO2)C(C2CCCCO2)O1)C(=O)OCC (stereo not given),12.4% (active)
12,CC(=O)NCC1=C(c2ccc3ccccc3c2)C[C@@H]2CC[C@H]1N2Cc1ccco1,1.8%
13,COC(=O)C1=C(c2cccc(OCc3ccccc3)c2)C[C@@H]2CC[C@H]1N2C(=O)NCc1ccc(Br)cc1,7.72%
14,Cc1ccc(C(C)C)c(OCC(=O)N2CCN(CC(=O)N3CCOCC3)CC2)c1,1.57%
15,O=C1NC(=O)C(C/C=C/c2ccccc2)C(=O)N1,-2.76%
